Our source for the AC50 and outcome values is PubChem BioAssay (EPA / NIEHS).

Read-out in experiment [1]: Monokine induced gamma interferon (MIG), CXCL9 (gene 4283)
Briefly: BSK_hDFCGF_MIG: BioMAP Diversity Plus: hDFCGF Assay for Monokine induced gamma interferon (MIG) Biomarker Activity (AID 2283063). Conditions: primary human foreskin fibroblasts; actives raise or lower the signal. Summed up: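 Human primary foreskin fibroblasts in the hDFCGF system, exposed to test chemical for 24 h; MIG measured by ELISA. Bidirectional curve fitting against DMSO negative control as activity baseline.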

Read-out in experiment [2]: Vascular cell adhesion molecule 1 (VCAM1), VCAM1 (gene 7412)
Briefly: BSK_hDFCGF_VCAM1: BioMAP Diversity Plus: hDFCGF Assay for Vascular cell adhesion molecule 1 (VCAM1) Biomarker Activity (AID 2283065).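 As to AC50: VCAM-1 protein level quantified by ELISA after 24 h chemical exposure.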 Conditions: primary human foreskin fibroblasts; actives raise or lower the signal. Summed up: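 ELISA readout of VCAM-1 on human dermal fibroblast primary cultures, 24 h after chemical exposure. Gain or loss of signal fitted in both directions against DMSO baseline.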

Read-out in experiment [3]: Plasminogen activator inhibitor-1 (PAI1), SERPINE1 (gene 5054)
Briefly: BSK_hDFCGF_PAI1: BioMAP Diversity Plus: hDFCGF Assay for Plasminogen activator inhibitor-1 (PAI1) Biomarker Activity (AID 2283066). Conditions: primary human foreskin fibroblasts; actives raise or lower the signal. The gist of the method:
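Human skin fibroblast cultures receive chemical for 24 h before PAI-1 is measured by ELISA; signal changes are fitted bidirectionally against DMSO-treated wells.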

Read-out in experiment [4]: Intercellular Adhesion Molecule 1 (ICAM1), ICAM1 (gene 3383)
Briefly: BSK_KF3CT_ICAM1: BioMAP Diversity Plus: KF3CT Assay for Intercellular Adhesion Molecule 1 (ICAM1) Biomarker Activity (AID 2283067). Conditions: primary human keratinocytes with fibroblasts; actives raise or lower the signal. The gist of the method:
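Cell-surface ICAM-1 was measured by ELISA 24 h after dosing primary human skin keratinocytes co-cultured with fibroblasts. Parallel SRB staining tracked overt cytotoxicity. Gain or loss of signal was fitted relative to DMSO.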

Read-out in experiment [5]: Interferon-gamma inducible Protein 10 (IP10), CXCL10 (gene 3627)
Briefly: BSK_KF3CT_IP10: BioMAP Diversity Plus: KF3CT Assay for Interferon-gamma inducible Protein 10 (IP10) Biomarker Activity (AID 2283068). Conditions: primary human keratinocytes with fibroblasts; actives raise or lower the signal. The gist of the method: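 Signal is secreted/surface IP-10 by ELISA in a human primary skin co-culture of keratinocytes and foreskin fibroblasts, taken 24 h post-dosing; DMSO served as negative control.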

Experiment [6] in a line: BSK_KF3CT_SRB: Viability Assessment in the BioMAP Diversity Plus: KF3CT Assay (AID 2283069).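 Also: read 24 h after compound addition.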 Conditions: primary human keratinocytes with fibroblasts. The gist of the method:
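Overt cytotoxicity is assessed as total protein by sulforhodamine B staining in parallel human skin co-cultures at 24 h after dosing. DMSO serves as negative control and baseline.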

Read-out in experiment [7]: Interleukin-1 alpha (IL1a), IL1A (gene 3552)
Briefly: BSK_KF3CT_IL1a: BioMAP Diversity Plus: KF3CT Assay for Interleukin-1 alpha (IL1a) Biomarker Activity (AID 2283070). Conditions: primary human keratinocytes with fibroblasts; actives raise or lower the signal. The gist of the method: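 Readout is IL-1a level by ELISA, compared bidirectionally with DMSO as baseline. Cells: human keratinocytes co-cultured with foreskin fibroblasts, harvested 24 h post-dose.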

Read-out in experiment [8]: TIMP metallopeptidase inhibitor 2 (TIMP2), TIMP2 (gene 7077)
Briefly: BSK_KF3CT_TIMP2: BioMAP Diversity Plus: KF3CT Assay for TIMP metallopeptidase inhibitor 2 (TIMP2) Biomarker Activity (AID 2283071). Conditions: primary human keratinocytes with fibroblasts; actives raise or lower the signal. The gist of the method:
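Measurements come from ELISA detection of TIMP-2 at 24 hours in a dosed human keratinocyte and foreskin fibroblast co-culture. DMSO serves as negative control and baseline.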

Read-out in experiment [9]: Transforming growth factor beta 1 (TGFb1), TGFB1 (gene 7040)
Briefly: BSK_KF3CT_TGFb1: BioMAP Diversity Plus: KF3CT Assay for Transforming growth factor beta 1 (TGFb1) Biomarker Activity (AID 2283072). Conditions: primary human keratinocytes with fibroblasts; actives raise or lower the signal. Summed up: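 TGF-b1 ELISA on a 24 h dosed co-culture of human keratinocytes and foreskin fibroblasts; cytotoxicity tracked in parallel cultures by SRB staining.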

Read-out in experiment [10]: C-C motif chemokine 2 (Homo sapiens) (UniProt P13500)
Briefly: BSK_KF3CT_MCP1: BioMAP Diversity Plus: KF3CT Assay for Monocyte Chemoattractant Protein 1 (MCP1/CCL2) Biomarker Activity (AID 2283073). Conditions: primary human keratinocytes with fibroblasts; actives raise or lower the signal. The gist of the method: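 ELISA read-out of MCP-1, 24 h post-dose, in primary human skin keratinocytes co-cultured with fibroblasts. Parallel SRB staining monitors cytotoxicity; changes fitted both directions relative to DMSO.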

Read-out in experiment [11]: Matrix Metallopeptidase 9 (MMP9), MMP9 (gene 4318)
Briefly: BSK_KF3CT_MMP9: BioMAP Diversity Plus: KF3CT Assay for Matrix Metallopeptidase 9 (MMP9) Biomarker Activity (AID 2283074).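 As to AC50: MMP9 protein level quantified by ELISA in the co-culture.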 Conditions: primary human keratinocytes with fibroblasts; actives raise or lower the signal. Summed up: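 Values come from bidirectional fitting relative to DMSO of MMP-9 levels, which were measured by ELISA. Measurements were taken 24 h after chemical dosing of a keratinocyte and foreskin fibroblast co-culture.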

Read-out in experiment [12]: urokinase plasminogen activator (uPA), PLAU (gene 5328)
Briefly: BSK_KF3CT_uPA: BioMAP Diversity Plus: KF3CT Assay for urokinase plasminogen activator (uPA) Biomarker Activity (AID 2283075). Conditions: primary human keratinocytes with fibroblasts; actives raise or lower the signal. Summed up:
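Values derive from bidirectional fitting against DMSO controls. Keratinocyte/foreskin fibroblast co-cultures received chemical; 24 h later uPA was detected by ELISA, with SRB total-protein staining in parallel wells for overt cytotoxicity.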

Read-out in another experiment: CD40, CD40 (gene 958)
Briefly: BSK_LPS_CD40: BioMAP Diversity Plus: LPS Assay for CD40 Biomarker Activity (AID 2283076). To be noted: primary human HUVEC with PBMC; actives raise or lower the signal. The gist of the method: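 In the LPS system of human endothelial cells with peripheral blood mononuclear cells, CD40 levels were read by ELISA 24 h post-treatment. Signal changes in either direction were fitted against the DMSO baseline, with parallel SRB protein staining.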

Read-out in experiment [13]: E-selectin (Homo sapiens) (UniProt P16581)
Briefly: BSK_LPS_Eselectin: BioMAP Diversity Plus: LPS Assay for Eselectin Biomarker Activity (AID 2283077). Conditions: primary human HUVEC with PBMC; actives raise or lower the signal. Summed up: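 E-selectin ELISA on LPS-stimulated endothelial cell/PBMC co-cultures, read 24 h post-treatment; gains and losses fitted against DMSO. Parallel SRB staining (0.1% SRB after 10% TCA fixation, 560 nm) flags overt cytotoxicity.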

Read-out in experiment [14]: Interleukin-8 (IL8), CXCL8 (gene 3576)
Briefly: BSK_LPS_IL8: BioMAP Diversity Plus: LPS Assay for Interleukin-8 (IL8) Biomarker Activity (AID 2283078). To be noted: primary human HUVEC with PBMC; actives raise or lower the signal. The gist of the method: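 ELISA read-out of IL-8 after 24 h chemical treatment of LPS-activated endothelial/PBMC human primary co-cultures. Changes either up or down relative to DMSO; overt cytotoxicity checked by sulforhodamine B staining in parallel wells.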

Experiment [15] can be described thus: BSK_LPS_SRB: Viability Assessment in the BioMAP Diversity Plus: LPS Assay (AID 2283079).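 Also: total protein by sulforhodamine B absorbance as a cytotoxicity measure; measured one day after compound addition.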 Conditions: primary human HUVEC with PBMC. Summed up: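 SRB viability endpoint: cells fixed with 10% TCA, stained with 0.1% SRB, read at 560 nm, 24 h post-dose. HUVEC/PBMC co-culture; signal change in either direction scored relative to DMSO.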
Read-out in experiment [16]: Interleukin-1 alpha (IL1a), IL1A (gene 3552)
Briefly: BSK_LPS_IL1a: BioMAP Diversity Plus: LPS Assay for Interleukin-1 alpha (IL1a) Biomarker Activity (AID 2283080). To be noted: primary human HUVEC with PBMC; actives raise or lower the signal. Summed up: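 Readout is IL-1a level by ELISA, 24 h post-dose, fitted as gain or loss relative to DMSO. System: LPS-activated human primary co-culture of vascular endothelium and peripheral blood mononuclear cells, with parallel SRB total-protein cytotoxicity.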

Read-out in experiment [17]: Monocyte Chemoattractant Protein-1 (MCP1), CCL2 (gene 6347)
Briefly: BSK_LPS_MCP1: BioMAP Diversity Plus: LPS Assay for Monocyte Chemoattractant Protein-1 (MCP1) Biomarker Activity (AID 2283081).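 As to AC50: secreted MCP-1 protein quantified by ELISA in culture supernatant.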 Conditions: primary human HUVEC with PBMC; actives raise or lower the signal. The gist of the method:
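Secreted MCP-1 read by ELISA at 24 h post-dosing in an LPS-activated co-culture of endothelial cells with peripheral blood mononuclear cells. Fits run in both directions, DMSO as baseline; parallel SRB staining tracks overt cytotoxicity.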

Experiment [18] is described as follows: BSK_LPS_PGE2: BioMAP Diversity Plus: LPS Assay for Prostaglandin E2 (PGE2) Biomarker Activity (AID 2283082).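 Also: secreted prostaglandin E2 measured by ELISA in LPS-stimulated co-culture.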 Conditions: primary human HUVEC with PBMC; actives raise or lower the signal. The gist of the method: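 Primary human endothelial cells and blood mononuclear cells, co-cultured with LPS, receive test chemical; PGE2 ELISA follows at 24 h, with SRB-stained parallel cultures flagging cytotoxicity.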

Activity calls are given as the source filed them. The calls were made as follows: active = hit-call score of the fitted dose curve at least 0.9, where 1 is the maximum; inactive = score below 0.9.

Chain of E-selectin (Homo sapiens) (P16581 whole entry, looked up): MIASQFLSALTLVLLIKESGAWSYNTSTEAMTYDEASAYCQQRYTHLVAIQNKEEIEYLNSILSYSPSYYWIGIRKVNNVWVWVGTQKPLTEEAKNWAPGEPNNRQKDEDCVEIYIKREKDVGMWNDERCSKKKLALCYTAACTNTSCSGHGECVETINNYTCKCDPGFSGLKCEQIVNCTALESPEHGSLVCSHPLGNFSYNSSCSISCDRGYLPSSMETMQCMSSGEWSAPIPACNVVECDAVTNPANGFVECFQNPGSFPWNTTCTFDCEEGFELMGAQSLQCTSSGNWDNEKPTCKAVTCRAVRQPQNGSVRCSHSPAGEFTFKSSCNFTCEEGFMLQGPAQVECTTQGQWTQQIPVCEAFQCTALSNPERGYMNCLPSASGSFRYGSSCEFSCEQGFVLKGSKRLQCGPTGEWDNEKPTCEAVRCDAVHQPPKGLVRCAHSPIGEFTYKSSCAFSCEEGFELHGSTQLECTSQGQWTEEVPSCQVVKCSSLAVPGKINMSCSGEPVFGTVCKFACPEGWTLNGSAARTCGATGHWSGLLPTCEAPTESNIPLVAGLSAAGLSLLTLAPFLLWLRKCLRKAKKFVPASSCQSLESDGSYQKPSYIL

A word on the AC50: it is the concentration at which the activity in the assay is half-maximal. As for `CC(C)(C)CC(C)(C)c1ccc(OCCOCC[N+](C)(C)Cc2ccccc2)cc1`, the AC50 is 7.5 µM (active) in [1]; 6.9 µM (active) in experiment [2]; 5 µM (active) in [3]; 9.07 µM (active) in experiment [4]; 7.61 µM (active) in [5]; 6.61 µM (active) in experiment [6]. Further, the AC50 in [7] was 8.08 µM (active); in experiment [8], 2.26 µM (active); in [9], 3.38 µM (active); in [10], 8.05 µM (active); in [11], 5 µM (active); in experiment [12] it was 5 µM (active). For the same compound, the AC50 in the experiment with CD40, CD40 (gene 958) is 7.8 µM (active); in experiment [13], 7.56 µM (active); in [14] it was 6.61 µM (active); in [15], 8.5 µM (active); in experiment [16], 5 µM (active); in experiment [17], 7.38 µM (active).

Turning to `CS(=O)(=O)OCCCCOS(C)(=O)=O`, the result in [1], in experiment [2], in experiment [3], in experiment [4], in experiment [5] and in experiment [6] was inactive. Also, the outcome in [7], in experiment [8], in [9], in experiment [10], in [11] and in experiment [12] was inactive. For the same compound, the outcome with CD40, CD40 (gene 958) is “inactive”; in experiment [13], “inactive”; in experiment [14], “inactive”; in experiment [15] it was “inactive”; in experiment [16] it was “inactive”; in experiment [17], “inactive”.

Turning to `c1ccc(Oc2ccccc2)cc1`, the outcome is “inactive” in [1]; “inactive” in experiment [2]; “inactive” in experiment [3]; “inactive” in experiment [4]; “inactive” in [6]; “inactive” with CD40, CD40 (gene 958). Also, the outcome in experiment [13], in [14], in experiment [15], in experiment [16] and in experiment [17] was inactive. The AC50 in [5] is 34.6 µM (active); in experiment [7], 20 µM (active); in [8] it was 30.8 µM (active); in experiment [9], 20 µM (active); in [10], 30.7 µM (active); in experiment [11], 20 µM (active). In addition, the half-maximal activity concentration (AC50) in [12] is 20 µM (active).

Regarding `C1=CC2C3C=CC(C3)C2C1` (stereo not drawn), the result in experiment [1], in [2], in [3], in [4], in experiment [5] and in [6] was inactive. In addition, the outcome in [7], in [8], in [9], in [10], in experiment [11] and in experiment [12] was inactive. The outcome with CD40, CD40 (gene 958) is “inactive”; in experiment [13] it was “inactive”; in experiment [14], “inactive”; in [15], “inactive”; in experiment [16], “inactive”; in [17], “inactive”.

Take `CN(C)C(=S)SC(=S)N(C)C`: the AC50 is 34.4 µM (active) in experiment [1], 31.2 µM (active) in experiment [2], 19.9 µM (active) in [3] and 27.3 µM (active) in [4]. For the same compound, the outcome in experiment [5], in experiment [6], in experiment [7], in experiment [8], in [9] and in experiment [10] was inactive. The outcome was “inactive” in experiment [11]; “inactive” in [12]; “inactive” with CD40, CD40 (gene 958); “inactive” in experiment [13]; “inactive” in experiment [14]; “inactive” in experiment [15]. The outcome in experiment [16] and in experiment [17] was inactive.

`CC(=O)Nc1ccc(C(=O)CCl)cc1`: the AC50 is 9.4 µM (active) in experiment [1]; 7.32 µM (active) in [2]; 10.8 µM (active) in experiment [3]; 26.6 µM (active) in experiment [4]; 23.2 µM (active) in experiment [5]; 31 µM (active) in experiment [7]. Besides, the AC50 was 20 µM (active) in experiment [8]; 28.6 µM (active) in [10]; 20 µM (active) in experiment [11]; 30 µM (active) in [12]; 5.35 µM (active) in the experiment with CD40, CD40 (gene 958); 4.61 µM (active) in experiment [13]. The AC50 in experiment [14] is 3.91 µM (active); in experiment [15], 9.55 µM (active); in experiment [16] it was 4.52 µM (active); in experiment [17] it was 5.89 µM (active); in [18], 1.17 µM (active). The outcome in experiment [6] was inactive.
